These results are taken from PubChem BioAssay AID977607 (Broad Institute, 2014).

The campaign covered roughly 1,500 compounds. About 460 (31%) were called active. Not shown: some 1% with an inconclusive outcome. These entries were drawn from the full list. Entries with a potency or affinity are not part of this list. A number with no mark means an inactive call.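 The calls were made as follows: active = curve reaches 40% activation over neutral controls at an AC40 no higher than the top valid tested concentration; inconclusive = no clear call, values can overlap the other calls; inactive = signal moving opposite to the expected increase, and the rest.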

The assay in a line: GLuc-reported insulin release enhancers, glucose-stimulated beta cells – cell-based, INS-1E, Gaussia luciferase, luminescence, cherry-pick, set 2, dose response (AID 977607).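 Also: 0% = median of the plate neutral control wells.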 To be noted: INS-1E GLuc insulin secretion reporter, 2-3 h, stronger effect = higher value; at 35 µM, 100% = signal doubled over neutral wells unless noted.
Regarding `CN(C)CCNc1ncnc2oc(-c3ccccc3)c(-c3ccccc3)c12`, the max activation was -17.7% [at 0.0016 µM, 100% = signal doubled over neutral wells]. `CCOC(=O)C1CCCN(C(=O)c2ccccc2OC(F)(F)F)CC1` (centres undefined): the max activation was -23.6% [at 0.0016 µM, 100% = signal doubled over neutral wells]. Next, `CCOc1ccccc1OCCC(=O)NNC(=O)Cn1nc(C)cc1C`: -16% [at 0.005 µM, 100% = signal doubled over neutral wells]. Next, `CCOc1cc(/C=N/NC(=O)CCn2nnc3ccccc32)ccc1O`: 23.5%. Regarding `CCn1nnc(NC(=O)c2sc3ccccc3c2Cl)n1`, the max activation was -17.8% [at 3.8 µM, 100% = signal doubled over neutral wells]. For `Cc1c(NC(=S)NC(=O)c2sc3ccccc3c2Cl)cccc1C(=O)O`, the max activation is -23.7% [at 0.0016 µM, 100% = signal doubled over neutral wells].

Turning to `CCOc1nc(CC(C)C)c2c(c1C#N)CC(C)(C)OC2`, the max activation was -26.5%.

On to `O=C(NN(Cc1ccccc1)Cc1ccccc1)c1ccccc1`, for which the max activation is 23.7% [at 1.2 µM, 100% = signal doubled over neutral wells]. On to `O=C(c1cc(-c2ccccc2)nc2ccccc12)N1CCCC1`, for which the max activation was -13.5% [at 11 µM, 100% = signal doubled over neutral wells]. As for `Cn1cc(C(=O)NCC(=O)Nc2ccccc2Br)cn1`, the max activation is -16.7% [at 0.135 µM, 100% = signal doubled over neutral wells]. Consider `COc1cc2ccc(C(C)=O)cc2cc1OC`, for which the max activation was 29.7% [at 0.0016 µM, 100% = signal doubled over neutral wells]. Turning to `COc1ccc(CC(=O)c2ccc(OC)c(OC)c2)cc1`, the max activation was 18.3% [at 0.0016 µM, 100% = signal doubled over neutral wells]. As for `COc1ccc(C(C)=O)cc1CSCc1cc(C(C)=O)ccc1OC`, the max activation was 10.8%. Next, `CC(C)c1ccc2oc(=O)cc(CN3CCCCC3)c2c1`: -12.8%; `Cc1cc2oc(=O)cc(CN3CCOCC3)c2c(C)c1Cl`: -12.4% [at 0.0016 µM, 100% = signal doubled over neutral wells]; `COc1ccc(-c2cc(C(F)(F)F)n3nc(C(=O)O)cc3n2)cc1OC`: 13.4%. On to `Cc1ccccc1Cc1c(C)nc2c(C(=O)NCc3ccco3)cnn2c1C`, for which the max activation was -44.9%. With `C[C@H]1[C@@H](c2ccccc2)Oc2c(Cl)cccc2S(=O)(=O)N1C`, the max activation is -29.7% [at 11 µM, 100% = signal doubled over neutral wells]. Take `CCN1CCN(c2nnc(-c3ccccc3)c3ccccc23)CC1`: the max activation was 13.4% [at 0.135 µM, 100% = signal doubled over neutral wells]. Next, `COC(=O)Cn1cc(C#N)c2ccccc21`: 43% [at 0.42 µM, 100% = signal doubled over neutral wells]; `CN(C)C(=O)c1ccc(-c2ccc([C@@H]3[C@@H](CO)N4C(=O)CN(C(=O)C5CC5)C[C@@H]34)cc2)cc1`: 31.8% [at 0.046 µM, 100% = signal doubled over neutral wells]; `C/C=C1\COC(C(=O)NCc2ccccc2)(C(F)(F)F)C=C1C=C(C)C` (centres undefined): -29.1%. Next, `CN(c1ccc(F)cc1)S(=O)(=O)c1ccc(Cl)c(C(=O)NCC2CCCO2)c1` (centres undefined): -19.1%. For the compound `CN(C(=O)[C@H]1O[C@@H](n2cnc(C(N)=O)n2)[C@H](O)[C@@H]1O)c1ccccc1`, the max activation was -24.3% [at 1.2 µM, 100% = signal doubled over neutral wells]. Turning to `CN1CCSc2ccc(C(=O)Nc3cccc(F)c3)cc21`, the max activation was -34.2%. In the case of `Cc1nc2c(c(N3CCOCC3)n1)OCC(=O)N2`, the max activation was 52.8%. Turning to `COc1cc(C2N(C)CCC3(OCCO3)C2(C)C)cc(OC)c1OC` (centres undefined), the max activation is -12.6% [at 0.0016 µM, 100% = signal doubled over neutral wells]. Next, `CCSc1nnc2ccc(-c3cccs3)nn12`: 23.8%.

On to `COc1ccc(-c2nnc3sc(-c4ccco4)nn23)cc1OC`, for which the max activation was -14.1% [at 0.046 µM, 100% = signal doubled over neutral wells].

Take `CC/C(O)=C1\C(=O)CC(c2ccccc2)CC1=NC(C)C` (centres undefined): the max activation is -12.6% [at 1.2 µM, 100% = signal doubled over neutral wells].

Take `CCN(CC)CCn1c(=N)n(CC(O)COc2ccccc2)c2ccccc21` (centres undefined): the max activation is -13.8% [at 3.8 µM, 100% = signal doubled over neutral wells]. In the case of `Cc1ccc(C(CC(=O)O)NC(=O)c2ccc(S(=O)(=O)N3CC(C)OC(C)C3)cc2)cc1` (centres undefined), the max activation was -15.8% [at 0.42 µM, 100% = signal doubled over neutral wells]. For `CCOC1=C2[C@H](c3ccc(C)cc3)N(S(=O)(=O)c3ccc(C)cc3)C[C@H]2n2c(=O)n(-c3ccccc3)c(=O)n2C1`, the max activation was -23.2% [at 0.005 µM, 100% = signal doubled over neutral wells]. With `CNc1nc(N)c(C(=O)C(C)(C)C)s1`, the max activation is 27.9% [at 11 µM, 100% = signal doubled over neutral wells].

Regarding `CC1(C)Cc2c(c(-c3ccco3)nc3n[nH]c(N)c23)CO1`, the max activation was 25% [at 0.135 µM, 100% = signal doubled over neutral wells]. Turning to `CN=C1c2ccccc2CN1c1cccc(C(=O)OC)c1`, the max activation is 14.7%. Turning to `O=S(=O)(c1ccc(NCCCO)nc1)N1CCOCC1`, the max activation is -14.1% [at 0.015 µM, 100% = signal doubled over neutral wells]. On to `COC(=O)c1c(C)oc(C)c1S(=O)(=O)Nc1ccc(C(C)C)cc1`, for which the max activation was -24.4%. `Cc1ccc(-c2cnc3cccnn23)cc1F`: the max activation was 39% [at 0.015 µM, 100% = signal doubled over neutral wells].

On to `COC(=O)c1ccc(Oc2ccc(C(F)(F)F)cn2)cc1`, for which the max activation was -19.1% [at 0.135 µM, 100% = signal doubled over neutral wells].

On to `Cc1nc2c(-c3ccc(F)cc3)cnn2c2c1CCC2`, for which the max activation was -15.5% [at 0.0016 µM, 100% = signal doubled over neutral wells].

As for `COC(=O)C[C@@H]1C=C[C@H](NC(=O)Cc2ccccn2)[C@@H](CO)O1`, the max activation was -17.5% [at 0.015 µM, 100% = signal doubled over neutral wells]. With `COCCNC(=O)CCCn1c(=O)c2ccccc2n(Cc2ccccc2C#N)c1=O`, the max activation is -20.3% [at 0.015 µM, 100% = signal doubled over neutral wells].

As to `CCc1c(C(=O)Nc2ccc(C)c(C)c2)[nH]c(C)c1C(C)=O`, the max activation is -21.4% [at 11 µM, 100% = signal doubled over neutral wells]. Take `CCN(c1ccccc1)S(=O)(=O)c1ccc(OC)c(OC)c1`: the max activation is 12.1%. The same measure for `COc1ccc(S(=O)(=O)N2CCC(C(=O)NCc3ccccn3)CC2)cc1OC`: 32.9% [at 3.8 µM, 100% = signal doubled over neutral wells]; for `COc1ccc(N2CCN(S(=O)(=O)c3ccc(-c4cc(C)no4)s3)CC2)cc1`: -17.8% [at 0.135 µM, 100% = signal doubled over neutral wells]. In the case of `COc1ccc(-c2cc(C(=O)N(C)Cc3ccc(OC)c(OC)c3OC)c3ccccc3n2)cc1OC`, the max activation is 13.2% [at 11 µM, 100% = signal doubled over neutral wells]. Take `COc1ccc(CN(C)C(=O)c2cc(-c3ccc(OC)c(OC)c3)nc3ccccc23)c(OC)c1`: the max activation was -23.5%. Next, `c1cn2cc(-c3ccc(CN4CCOCC4)cc3)ccc2n1`: -25.5% [at 3.8 µM, 100% = signal doubled over neutral wells]. As to `O=c1[nH]c2cc(Cl)ccc2n(CCNc2ncc(C(F)(F)F)cc2Cl)c1=O`, the max activation is -28.9% [at 3.8 µM, 100% = signal doubled over neutral wells]. As to `COc1ccc(-c2cc3nc4ccccc4n3c(N)c2C#N)cc1`, the max activation is -29% [at 0.135 µM, 100% = signal doubled over neutral wells]. On to `O=C(O)c1ccc(-c2nc(-c3ccccc3)c(-c3cccs3)[nH]2)cc1`, for which the max activation was 6.45% [at 1.2 µM, 100% = signal doubled over neutral wells].

Regarding `COc1ccc(-c2ocnc2C(=O)Nc2ccc(N3CCOCC3)cc2N2CCOCC2)cc1OC`, the max activation is -29.2%. Turning to `COc1ccc(C2CC(c3ccc(OC)c(OC)c3)=NN2C(=O)c2ccccc2)cc1` (centres undefined), the max activation was -8.01% [at 0.0016 µM, 100% = signal doubled over neutral wells]. `O=c1c2ccccc2c(-c2ccccc2)nn1-c1ccccn1`: the max activation was -14.4%. Next, `COc1ccccc1Cn1c(=O)oc2ccccc21`: -27.7% [at 0.005 µM, 100% = signal doubled over neutral wells]. For the compound `COc1ccc(CNC(=O)C2Cc3c(-c4cccc(F)c4)ccnc3O2)cc1OC` (centres undefined), the max activation was -18.6% [at 0.015 µM, 100% = signal doubled over neutral wells]. For the compound `COc1cc2c3nnc(-c4ccccc4)c-3cn(Cc3ccccc3F)c2cc1OC`, the max activation is -22.1% [at 0.135 µM, 100% = signal doubled over neutral wells].
